# Sampled rows, rich in hits. Any-hit rate of the full collection: about 3.1%.
# RAD54 inh: blocks human RAD54 Holliday junction branch migration. Q92698. FAM/BHQ fluorescence. inhibition, % at 10.4 µM. actives 0.14% (n = 360,000);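 active means mean normalized replicate activity at least 40 and at least half of replicates scoring 40 or more; inconclusive means only one of the two criteria met; inactive means mean below 40 and under half of replicates reaching 40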;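 further: 0% = median of neutral control wells and 100% = median of positive control wells; inhibitors cause a drop in the FAM fluorescence signal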
# RAD52 anneal inh: inhibitors of human RAD52 DNA annealing; P43351; recombinant RAD52 DNA annealing, FRET fluorescence; inhibition, % at 18.7 µM; actives 0.46% (n = 360,000); AID 651710;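 active means every replicate showing at least 50% inhibition; inconclusive means mean inhibition at least 50% but not in every replicate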
# INS-1E GSIS act: primary screen for activators of insulin secretion dependent on glucose, INS-1E cells, GLuc reporter luminescence. AID 743287. activation, % at 16.6 µM. actives 0.61% (n = 370,000). INS-1E GLuc reporter insulin secretion, 2-3 h;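 active means lowest replicate activation of at least 40%, so every replicate reaches that level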;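 further: 0% = median of neutral control wells and 100% = median of IBMX positive control wells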
# dFosB act: mouse delta FosB homodimer activation | P13346 | purified delta FosB, TAMRA-CDK5 oligo fluorescence polarization; percent of positive-control signal above neutral wells | activation, % at 25 µM | actives 0.99% (n = 340,000) | AID 493131;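 active means mean activation above about 17%, with every replicate also reaching it, limit read from the data, passing the limit was not always enough; inconclusive means only one of the two conditions met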
# Target sequence (P13346 whole entry, looked up): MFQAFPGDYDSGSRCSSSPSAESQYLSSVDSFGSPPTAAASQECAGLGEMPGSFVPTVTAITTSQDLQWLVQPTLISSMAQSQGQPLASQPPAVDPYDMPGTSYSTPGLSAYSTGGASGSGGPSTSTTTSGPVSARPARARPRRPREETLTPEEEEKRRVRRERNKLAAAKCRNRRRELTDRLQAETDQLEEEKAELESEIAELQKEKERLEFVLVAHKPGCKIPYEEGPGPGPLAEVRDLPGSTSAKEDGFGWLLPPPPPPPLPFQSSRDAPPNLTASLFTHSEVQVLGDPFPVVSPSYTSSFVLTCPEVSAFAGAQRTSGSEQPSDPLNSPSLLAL
# MLL AF4-AF9 inh: inhibitors of human MLL-AF4/AF9 interaction | AlphaScreen, biotin-AF4 peptide binding to FLAG-AF9 | actives 0.47% (n = 350,000) | inhibition, % at 10 µM | AID 651704 | P42568;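 active means every replicate reaching a set inhibition limit, whatever the replicate mean, cut at about 25% in these data; inconclusive means mean inhibition reaches that limit but some replicates miss it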;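 further: 0% = plate neutral control median and 100% = total signal loss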
# DENV2 CPE rescue: inhibitors of DENV2 cytopathic effect. actives 1.7% (n = 350,000). CPE inhibition, % at 9.99 µM. DENV2-infected cells, cytopathic effect rescue, plate reader; in the data active means CPE inhibition above about 20%, passing the limit was not always enough; inconclusive means no clear call, values can overlap the other calls; tested in BHK-21 cells;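 further: 0% = median of neutral control wells and 100% = median of positive control wells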
# Numbers without * were called inactive; i = inactive; ? = inconclusive; · = not tested or not shown; ! = not confirmed by another sample.
SMILES,RAD54 inh,RAD52 anneal inh,INS-1E GSIS act,dFosB act,MLL AF4-AF9 inh,DENV2 CPE rescue
Cc1ccc2oc3c(c(=O)c2c1)C(c1cccc(Cl)c1)N(CCCN1CCOCC1)C3=O (stereo unspecified),10,-23,-7,14,4,55*
CCCn1c(=S)[nH]c2cc(C(=O)NCC3CCCO3)ccc2c1=O (stereo unspecified),-16,-11,5,3,2,2
CO[C@@H]1CN(C)C(=O)c2cc(NC(=O)Nc3ccc(Cl)cc3)ccc2OC[C@H](C)N(C)C[C@H]1C,·,·,-14,·,·,·
CN1CCN(CC(O)COc2ccc(S(=O)(=O)N3CCOCC3)cc2)CC1 (stereo unspecified),5,-15,9,-1,1,46*
C[C@@H]1CN([C@@H](C)CO)S(=O)(=O)c2ccc(C#C[C@@H](C)O)cc2O[C@@H]1CN(C)C(=O)C1CCCCC1,3,14,4,·,1,-15
CO[C@H]1CN(C)C(=O)c2ccc(NC(=O)Cc3ccccc3)cc2OC[C@@H](C)N(C)C[C@@H]1C,5,5,5,·,-1,2
Cc1ccc(-c2nnc(NCc3nc4ccccc4[nH]3)c3ccccc23)cc1S(=O)(=O)N1CCCCC1,-1,·,-34,80*,·,·
CCOc1ccc(N2C(=O)CC(S/C(N)=N/N=C/c3cccs3)C2=O)cc1 (stereo unspecified),-3,·,54*,-2,·,·
O=C(C1CCCC1)N1C[C@@H]2[C@H](c3ccccc31)[C@@H](CO)N2C(=O)c1cccnc1,2,-13,22,·,-3,-9
CN(C)CC(=O)Nc1ccc2c(c1)[C@H]1C[C@@H](CC(=O)NCC3CC3)O[C@H](CO)[C@H]1O2,11,0,4,·,-1,-4
C[C@@H]1CN([C@H](C)CO)C(=O)c2cccc(NS(C)(=O)=O)c2O[C@@H]1CN(C)CC1CCCCC1,10,4,12,·,-4,16
COc1ccc(NC(=O)Nc2ccc3c(c2)CC(=O)N([C@@H](C)CO)C[C@H](C)[C@@H](CN(C)C(=O)Nc2ccccc2)O3)cc1,0,0,18,·,4,46*
O=C(CCCN1C(=O)c2cccc3cccc(c23)C1=O)N1CCN(c2ccccc2)CC1,·,-5,-7,-1,-16,·
C[C@@H]1CCCCO[C@H](CN(C)S(=O)(=O)c2ccccc2)[C@H](C)CN([C@@H](C)CO)C(=O)c2cc(NS(=O)(=O)c3ccc(Cl)cc3)ccc2O1,3,-11,-13,·,-2,4
Cc1ccccc1S(=O)(=O)N1CC[C@@H]2[C@H]1c1cc(-c3ccc(C#N)cc3)ccc1N(C)[C@H]2CO,8,10,17,·,-5,27*
C[C@H]1CN([C@@H](C)CO)C(=O)c2cc(NC(=O)NC3CCCCC3)ccc2O[C@H]1CN(C)Cc1ccncc1,-2,3,3,·,-1,25*
C[C@@H]1CN([C@H](C)CO)C(=O)c2cc(NC(=O)c3ccccc3)ccc2O[C@@H](C)CCCCO[C@@H]1CN(C)S(C)(=O)=O,5,-2,5,·,-2,0
OCCCn1c(-c2ccccc2)csc1=Nc1ccccc1,4,-3,3,-16,45*,-1
CNC[C@@H]1OCCCC[C@@H](C)Oc2ccc(NS(=O)(=O)c3ccc(C)cc3)cc2C(=O)N([C@H](C)CO)C[C@@H]1C,2,12,6,·,-7,-13
CC(C)(C)OC(=O)COc1cccc(C(=O)CCN2CCOCC2)c1,·,-6,·,·,1,-4
COc1ccc(CN(C)C[C@H]2OCCCC[C@@H](C)Oc3ccc(NS(=O)(=O)c4ccc(Cl)cc4)cc3C(=O)N([C@H](C)CO)C[C@H]2C)cc1,-12,55*,-2,·,7,?
CO[C@H]1CN(C)C(=O)c2cc(NC(=O)c3cnccn3)ccc2OC[C@H](C)N(CCc2ccccc2)C[C@H]1C,-4,-9,-6,·,2,10
CCC(=O)N1CCC2(CC1)CN(Cc1nccs1)[C@H](CO)c1c2c2ccc(OC)cc2n1C,·,-47,-4,·,0,11
CCOc1ncccc1C(=O)OCc1ccc(C(=O)OC)cc1,·,-8,46,-15,-2,5
O=C(C1CCCC1)N1C[C@@H]2[C@H](c3ccccc31)[C@@H](CO)N2C(=O)Cc1ccccn1,-17,-28,-4,·,-1,34*

# Source: PubChem (Broad Institute)
